This excerpt belongs to a sample that is enriched for the strongest signals.
Columns and labels:
Assay in all cases: glycan array binding signal (z-score within array); higher = stronger binding
Conditions in all cases: glycan notation: IUPAC condensed, linker removed
Fuc(a1-2)Gal = target: Fuc(a1-2)Gal
Method in brief: (§1)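 The Consortium for Functional Glycomics database supplied 3228 glycan arrays, of which those lacking an available protein sequence were dropped. The binding signal, a within-array Z-score, was averaged across arrays of the same protein sequence and across linkers. Negative scores can be read as non-binding.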

[1] = target: Fuc(a1-2)Gal(b1-3)GlcNAc(b1-2)Man(a1-3)[Fuc(a1-2)Gal(b1-3)GlcNAc(b1-2)Man(a1-6)]Man(b1-4)GlcNAc(b1-4)GlcNAc
Method in brief: as §1

[2] = target: Fuc(a1-2)Gal(b1-3)[Fuc(a1-4)]GlcNAc(b1-2)Man(a1-3)[Fuc(a1-2)Gal(b1-3)[Fuc(a1-4)]GlcNAc(b1-2)Man(a1-6)]Man(b1-4)GlcNAc(b1-4)[Fuc(a1-6)]GlcNAc(b1-4)[Fuc(a1-6)]GlcNAc
Method in brief: as §1

[3] = target: Fuc(a1-2)Gal(b1-4)[Fuc(a1-3)]GlcNAc(b1-2)[Fuc(a1-2)Gal(b1-4)[Fuc(a1-3)]GlcNAc(b1-4)]Man(a1-3)[Fuc(a1-2)Gal(b1-4)[Fuc(a1-3)]GlcNAc(b1-2)Man(a1-6)]Man(b1-4)GlcNAc(b1-4)GlcNAc
Method in brief: as §1

[4] = target: Fuc(a1-2)Gal(b1-4)[Fuc(a1-3)]GlcNAc(b1-3)Gal(b1-4)[Fuc(a1-3)]GlcNAc(b1-3)Gal(b1-4)[Fuc(a1-3)]GlcNAc
Method in brief: as §1

Fuc(a1-2)Gal6S(b1-4)Glc = target: Fuc(a1-2)Gal6S(b1-4)Glc
Method in brief: as §1

[5] = target: Fuc(a1-2)[Gal(a1-3)]Gal(b1-3)GlcNAc(b1-2)Man(a1-3)[Fuc(a1-2)[Gal(a1-3)]Gal(b1-3)GlcNAc(b1-2)Man(a1-6)]Man(b1-4)GlcNAc(b1-4)[Fuc(a1-6)]GlcNAc
Method in brief: as §1

[6] = target: Fuc(a1-2)[Gal(a1-3)]Gal(b1-4)GlcNAc
Method in brief: as §1

[7] = target: Fuc(a1-2)[Gal(a1-3)]Gal(b1-4)GlcNAc(b1-2)Man
Method in brief: as §1

[8] = target: Fuc(a1-2)[GalNAc(a1-3)]Gal(b1-4)GlcNAc(b1-2)Man
Method in brief: as §1

[9] = target: Fuc(a1-2)[GalNAc(a1-3)]Gal(b1-4)GlcNAc(b1-3)GalNAc
Method in brief: as §1

[10] = target: Fuc(a1-3)[Gal(b1-4)]GlcNAc(b1-6)[Gal(b1-3)GlcNAc(b1-3)]Gal(b1-4)Glc
Method in brief: as §1

[11] = target: Fuc(a1-3)[Gal3S(b1-4)]GlcNAc
Method in brief: as §1

Gal(a1-4)Gal(b1-4)Glc = target: Gal(a1-4)Gal(b1-4)Glc
Method in brief: as §1

Gal(b1-3)GlcNAc = target: Gal(b1-3)GlcNAc
Method in brief: as §1

[12] = target: Gal(b1-3)GlcNAc(a1-6)Gal(b1-4)GlcNAc
Method in brief: as §1

[13] = target: Gal(b1-3)GlcNAc(b1-2)Man(a1-3)[Gal(b1-3)GlcNAc(b1-2)Man(a1-6)]Man(b1-4)GlcNAc(b1-4)GlcNAc
Method in brief: as §1

[14] = target: Gal(b1-3)GlcNAc(b1-2)Man(a1-3)[Gal(b1-3)GlcNAc(b1-2)Man(a1-6)]Man(b1-4)GlcNAc(b1-4)[Fuc(a1-6)]GlcNAc
Method in brief: as §1

[15] = target: Gal(b1-3)GlcNAc(b1-3)Gal(b1-3)GlcNAc
Method in brief: as §1

[16] = target: Gal(b1-3)GlcNAc(b1-3)Gal(b1-4)GlcNAc
Method in brief: as §1

[17] = target: Gal(b1-3)GlcNAc(b1-3)Gal(b1-4)GlcNAc(b1-2)[Gal(b1-3)GlcNAc(b1-3)Gal(b1-4)GlcNAc(b1-6)]Man(a1-6)[Gal(b1-3)GlcNAc(b1-3)Gal(b1-4)GlcNAc(b1-2)Man(a1-3)]Man(b1-4)GlcNAc(b1-4)[Fuc(a1-6)]GlcNAc
Method in brief: as §1

[18] = target: Gal(b1-3)GlcNAc(b1-3)Gal(b1-4)GlcNAc(b1-3)Gal(b1-4)GlcNAc(b1-2)[Gal(b1-3)GlcNAc(b1-3)Gal(b1-4)GlcNAc(b1-3)Gal(b1-4)GlcNAc(b1-6)]Man(a1-6)[Gal(b1-3)GlcNAc(b1-3)Gal(b1-4)GlcNAc(b1-3)Gal(b1-4)GlcNAc(b1-2)Man(a1-3)]Man(b1-4)GlcNAc(b1-4)[Fuc(a1-6)]GlcNAc
Method in brief: as §1

[19] = target: Gal(b1-3)[Fuc(a1-4)]GlcNAc(b1-3)Gal(b1-4)[Fuc(a1-3)]GlcNAc
Method in brief: as §1

[20] = target: Gal(b1-3)[Neu5Ac(b2-6)]GalNAc
Method in brief: as §1

[21] = target: Gal(b1-4)GlcNAc(b1-3)Gal(b1-4)GlcNAc
Method in brief: as §1

[22] = target: Gal(b1-4)GlcNAc(b1-3)Gal(b1-4)GlcNAc(b1-2)Man(a1-3)[Gal(b1-4)GlcNAc(b1-3)Gal(b1-4)GlcNAc(b1-2)Man(a1-6)]Man(b1-4)GlcNAc(b1-4)[Fuc(a1-6)]GlcNAc
Method in brief: as §1

[23] = target: Gal(b1-4)GlcNAc(b1-3)Gal(b1-4)GlcNAc(b1-3)Gal(b1-4)GlcNAc(b1-3)Gal(b1-4)GlcNAc(b1-2)Man(a1-3)[Gal(b1-4)GlcNAc(b1-3)Gal(b1-4)GlcNAc(b1-3)Gal(b1-4)GlcNAc(b1-3)Gal(b1-4)GlcNAc(b1-2)Man(a1-6)]Man(b1-4)GlcNAc(b1-4)GlcNAc
Method in brief: as §1

[24] = target: Gal(b1-4)GlcNAc(b1-3)Gal(b1-4)GlcNAc(b1-3)Gal(b1-4)GlcNAc(b1-3)Gal(b1-4)GlcNAc(b1-2)Man(a1-3)[Gal(b1-4)GlcNAc(b1-3)Gal(b1-4)GlcNAc(b1-3)Gal(b1-4)GlcNAc(b1-3)Gal(b1-4)GlcNAc(b1-2)Man(a1-6)]Man(b1-4)GlcNAc(b1-4)[Fuc(a1-6)]GlcNAc
Method in brief: as §1

[25] = target: Gal(b1-4)GlcNAc(b1-3)Gal(b1-4)GlcNAc(b1-3)Gal(b1-4)GlcNAc(b1-3)Gal(b1-4)GlcNAc(b1-2)[Gal(b1-4)GlcNAc(b1-3)Gal(b1-4)GlcNAc(b1-3)Gal(b1-4)GlcNAc(b1-3)Gal(b1-4)GlcNAc(b1-6)]Man(a1-6)[Gal(b1-4)GlcNAc(b1-3)Gal(b1-4)GlcNAc(b1-3)Gal(b1-4)GlcNAc(b1-3)Gal(b1-4)GlcNAc(b1-2)Man(a1-3)]Man(b1-4)GlcNAc(b1-4)[Fuc(a1-6)]GlcNAc
Method in brief: as §1

[26] = target: Gal(b1-4)GlcNAc(b1-3)Gal(b1-4)GlcNAc(b1-3)Gal(b1-4)GlcNAc(b1-3)Gal(b1-4)GlcNAc(b1-3)Gal(b1-4)GlcNAc(b1-2)[Gal(b1-4)GlcNAc(b1-3)Gal(b1-4)GlcNAc(b1-3)Gal(b1-4)GlcNAc(b1-3)Gal(b1-4)GlcNAc(b1-3)Gal(b1-4)GlcNAc(b1-6)]Man(a1-6)[Gal(b1-4)GlcNAc(b1-3)Gal(b1-4)GlcNAc(b1-3)Gal(b1-4)GlcNAc(b1-3)Gal(b1-4)GlcNAc(b1-3)Gal(b1-4)GlcNAc(b1-2)Man(a1-3)]Man(b1-4)GlcNAc(b1-4)[Fuc(a1-6)]GlcNAc
Method in brief: as §1

Gal(b1-4)GlcNAc6P = target: Gal(b1-4)GlcNAc6P
Method in brief: as §1

Gal6S(b1-4)GlcNAc6S = target: Gal6S(b1-4)GlcNAc6S
Method in brief: as §1

Glc(b1-6)Glc = target: Glc(b1-6)Glc
Method in brief: as §1

[27] = target: GlcA3S(b1-3)Gal(b1-4)GlcNAc(b1-2)Man
Method in brief: as §1

[28] = target: GlcNAc(a1-4)Gal(b1-4)GlcNAc(b1-3)Gal(b1-4)GlcNAc(b1-3)Gal(b1-4)GlcNAc
Method in brief: as §1

[29] = target: GlcNAc(b1-3)Gal(b1-4)GlcNAc
Method in brief: as §1

[30] = target: GlcNAc(b1-4)Gal(b1-4)GlcNAc
Method in brief: as §1

Kdn(a2-6)Gal(b1-4)GlcNAc = target: Kdn(a2-6)Gal(b1-4)GlcNAc
Method in brief: as §1

[31] = target: Man(a1-2)Man(a1-2)Man(a1-3)Man
Method in brief: as §1

[32] = target: Neu5Ac(a2-3)Gal(b1-3)GlcNAc(b1-3)Gal(b1-4)GlcNAc
Method in brief: as §1

[33] = target: Neu5Ac(a2-3)Gal(b1-4)GlcNAc
Method in brief: as §1

[34] = target: Neu5Ac(a2-3)Gal(b1-4)[Fuc(a1-3)]GlcNAc(b1-6)[Gal(b1-3)]GalNAc
Method in brief: as §1

Neu5Ac(a2-6)GalNAc = target: Neu5Ac(a2-6)GalNAc
Method in brief: as §1

Neu5Ac(a2-8)Neu5Ac = target: Neu5Ac(a2-8)Neu5Ac
Method in brief: as §1

[35] = target: Neu5Ac(a2-8)Neu5Ac(a2-8)Neu5Ac
Method in brief: as §1

Neu5Ac(b2-6)GalNAc = target: Neu5Ac(b2-6)GalNAc
Method in brief: as §1

[36] = target: Neu5Gc(a2-3)Gal(b1-3)[Fuc(a1-4)]GlcNAc
Method in brief: as §1

[37] = target: Neu5Gc(a2-8)Neu5Ac(a2-3)Gal(b1-4)GlcNAc
Method in brief: as §1

B1: SGC, Q9M345 (protein)
chain: QNLNFTYNGFHPPLTDISLQGLATVTPNGLLKLTNTSVQKTGHAFCTERIRFKDSQNGNVSSFSTTFVFAIHSQIPTLSGHGIAFVVAPTLGLPFALPSQYIGLFNISNNGNDTNHIFAVEFDTIQSSEFGDPNDNHVGIDLNGLRSANYSTAGYRDDHDKFQNLSLISRKRIQVWIDYDNRSHRIDVTVAPFDSDKPRKPLVSYVRDLSSILLEDMYVGFSSATGSVLSEHFLVGWSFRLNGEAPMLSLSKLPKLPRFEPRRIS
glycan array binding signal (z-score) (Fuc(a1-2)Gal): -0.354
glycan array binding signal (z-score) [1]: 3.64
glycan array binding signal (z-score) [2]: -0.292
glycan array binding signal (z-score) [3]: -0.12
glycan array binding signal (z-score) [4]: -0.332
glycan array binding signal (z-score) (Fuc(a1-2)Gal6S(b1-4)Glc): -0.377
glycan array binding signal (z-score) [5]: -0.4
glycan array binding signal (z-score) [6]: -0.374
glycan array binding signal (z-score) [7]: -0.352
glycan array binding signal (z-score) [8]: -0.4
glycan array binding signal (z-score) [9]: -0.344
glycan array binding signal (z-score) [10]: -0.291
glycan array binding signal (z-score) [11]: -0.299
glycan array binding signal (z-score) (Gal(a1-4)Gal(b1-4)Glc): -0.292
glycan array binding signal (z-score) (Gal(b1-3)GlcNAc): -0.208
glycan array binding signal (z-score) [12]: 0.154
glycan array binding signal (z-score) [13]: 3.77
glycan array binding signal (z-score) [14]: 6.74
glycan array binding signal (z-score) [15]: 0.723
glycan array binding signal (z-score) [16]: -0.434
glycan array binding signal (z-score) [17]: 5.28
glycan array binding signal (z-score) [18]: 4.72
glycan array binding signal (z-score) [19]: -0.357
glycan array binding signal (z-score) [20]: -0.305
glycan array binding signal (z-score) [21]: -0.296
glycan array binding signal (z-score) [22]: 4.81
glycan array binding signal (z-score) [23]: 4.57
glycan array binding signal (z-score) [24]: 5.27
glycan array binding signal (z-score) [25]: 8.45
glycan array binding signal (z-score) [26]: 5.39
glycan array binding signal (z-score) (Gal(b1-4)GlcNAc6P): -0.448
glycan array binding signal (z-score) (Gal6S(b1-4)GlcNAc6S): 0.254
glycan array binding signal (z-score) (Glc(b1-6)Glc): -0.344
glycan array binding signal (z-score) [27]: -0.501
glycan array binding signal (z-score) [28]: -0.351
glycan array binding signal (z-score) [29]: -0.367
glycan array binding signal (z-score) [30]: -0.349
glycan array binding signal (z-score) (Kdn(a2-6)Gal(b1-4)GlcNAc): -0.393
glycan array binding signal (z-score) [31]: -0.36
glycan array binding signal (z-score) [32]: -0.413
glycan array binding signal (z-score) [33]: -0.311
glycan array binding signal (z-score) [34]: 8.35
glycan array binding signal (z-score) (Neu5Ac(a2-6)GalNAc): -0.34
glycan array binding signal (z-score) (Neu5Ac(a2-8)Neu5Ac): -0.356
glycan array binding signal (z-score) [35]: -0.347
glycan array binding signal (z-score) (Neu5Ac(b2-6)GalNAc): -0.286
glycan array binding signal (z-score) [36]: -0.349
glycan array binding signal (z-score) [37]: -0.365

— the supplement of paper PMC8728848
